About 7,900 targets were measured; listed, in parts, are those with a hit and a random draw of the rest. About 0.6% of all pairs of compound and target were hits.
How the values were obtained:
Test in all cases: log2 fold change, soluble protein after heating vs DMSO (PISA); higher = thermal stabilisation; K562 cells, 10 uM, 30 min; active = over 0.2 and 3.5 SD of the protein, either way, in both replicates (recomputed)
[1] = compound: CC1=C(C=C(C=C1)NC(=O)C2=CC(=CC=C2)C(C)(C)C#N)NC3=CC4=C(C=C3)N=CN(C4=O)C
Summary of the method: (§1)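 Values are thermal stability changes relative to control samples and are taken from duplicates. They are stated as log2 fold changes. Before quantification by TMTpro 16plex LC-MS/MS with equalised channel sums, K562 cells at 2×10^6 cells/mL were treated with 10 μM compound for 30 min, heated in aliquots for 3 min across 48°C-58°C, pooled, extracted in PBS with 0.5% NP-40 at 4°C, and centrifuged at 21,000xg for 90 min to give the soluble supernatant.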

[2] = compound: CC1=C(C=C(C=C1)NC(=O)C2=CC(=CC=C2)N(C)C)NC(=O)C3=CC=C(C=C3)O
Summary of the method: as §1

[3] = compound: CC1=CC=C(C=C1)SC2=C3C=C(SC3=CN=C2)C(=O)N
Summary of the method: as §1

[4] = compound: CC1=NC(=CC=C1)C2=C(N=C(N2)C(C)(C)C)C3=CC4=NC=CN=C4C=C3
Summary of the method: as §1

Nexturastat A = compound: CCCCN(Cc1ccc(C(=O)NO)cc1)C(=O)Nc1ccccc1 [Nexturastat A]
Summary of the method: as §1

vemurafenib = compound: CCCS(=O)(=O)Nc1ccc(F)c(C(=O)c2c[nH]c3ncc(-c4ccc(Cl)cc4)cc23)c1F [vemurafenib]
Summary of the method: as §1

[5] = compound: CCCS(=O)(=O)Nc1ccc(F)c(C(=O)c2c[nH]c3ncc(Cl)cc23)c1F
Summary of the method: as §1

[6] = compound: CCCc1cc(C)[nH]c(=O)c1CNC(=O)c1cc(-c2ccnc(N3CCN(C)CC3)c2)cc2c1cnn2C(C)C
Summary of the method: as §1

givinostat = compound: CCN(CC)Cc1ccc2cc(COC(=O)Nc3ccc(C(=O)NO)cc3)ccc2c1 [givinostat]
Summary of the method: as §1

barasertib = compound: CCN(CCCOc1ccc2c(Nc3cc(CC(=O)Nc4cccc(F)c4)[nH]n3)ncnc2c1)CCOP(=O)(O)O [barasertib]
Summary of the method: as §1

[7] = compound: CC[C@@H]1C(=O)N(C)c2cnc(Nc3ccc(C(=O)NC4CCN(C)CC4)cc3OC)nc2N1C1CCCC1
Summary of the method: as §1

volasertib = compound: CC[C@@H]1C(=O)N(C)c2cnc(Nc3ccc(C(=O)N[C@H]4CC[C@H](N5CCN(CC6CC6)CC5)CC4)cc3OC)nc2N1C(C)C [volasertib]
Summary of the method: as §1

[8] = compound: CC[C@H](C)N1C=C(C2=C(C=C(C=C21)C3=CN=C(C=C3)N4CCNCC4)C(=O)NCC5=C(C=C(NC5=O)C)C)C
Summary of the method: as §1

epoxomicin = compound: CC[C@H](C)[C@@H](C(=O)N[C@@H]([C@@H](C)O)C(=O)N[C@@H](CC(C)C)C(=O)[C@]1(CO1)C)NC(=O)[C@H]([C@@H](C)CC)N(C)C(=O)C [epoxomicin]
Summary of the method: as §1

[9] = compound: CCn1c(C(=O)N(C2CC2)C2CC2)cc2c3c(ncn3C)c(Nc3cc(C)n(C)n3)nc21
Summary of the method: as §1

[10] = compound: CCn1cc(-c2ccnc3[nH]c(-c4cccc(CN(C)C)c4)cc23)c(-c2ccc(NC(=O)N(C)C)cc2)n1
Summary of the method: as §1

[11] = compound: CN(C)CC(=O)Nc1ccc2[nH]c(=O)c3ccccc3c2c1
Summary of the method: as §1

rosiglitazone = compound: CN(CCOC1=CC=C(C=C1)C[C@H]2C(=O)NC(=O)S2)C3=CC=CC=N3 (racemic) [rosiglitazone]
Summary of the method: as §1

[12] = compound: CN1C2=C(C3=C1C(=O)N(N=C3)CC4=CC(=CC=C4)N)SC(=C2)S(=O)C
Summary of the method: as §1

[13] = compound: CN1CCC(CNc2ccc3ncc(-c4cccc(OC(F)(F)F)c4)n3n2)CC1
Summary of the method: as §1

Measured: log2 fold change

SLC30A7 (UniProt Q8NEW0)
Sequence of UniProt Q8NEW0 (Q8NEW0 whole entry, looked up): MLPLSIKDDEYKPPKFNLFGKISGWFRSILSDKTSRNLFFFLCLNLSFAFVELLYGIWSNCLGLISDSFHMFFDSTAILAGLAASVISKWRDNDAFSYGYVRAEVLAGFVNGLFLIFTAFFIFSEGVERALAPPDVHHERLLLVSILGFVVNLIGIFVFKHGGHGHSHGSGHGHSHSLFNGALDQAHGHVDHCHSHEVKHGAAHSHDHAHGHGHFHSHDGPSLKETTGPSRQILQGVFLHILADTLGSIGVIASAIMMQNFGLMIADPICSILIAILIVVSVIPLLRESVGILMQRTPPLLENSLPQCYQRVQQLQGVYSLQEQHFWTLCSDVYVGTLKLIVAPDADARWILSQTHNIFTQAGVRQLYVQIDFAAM
inactive: [1] -0.03 | [2] 0.003 | [3] 0.03 | [4] -0.072 | Nexturastat A -0.108 | vemurafenib 0.072 | [5] -0.019 | [6] -0.148 | givinostat 0.081 | barasertib 0.032 | [7] 0.016 | volasertib -0.074 | [8] -0.041 | epoxomicin -0.034 | [9] -0.007 | [10] 0.032 | [11] 0.014 | rosiglitazone 0.053 | [12] -0.05 | [13] 0.091

STX7 (UniProt O15400)
inactive: [1] -0.003 | [2] 0.025 | [3] -0.002 | [4] 0.055 | Nexturastat A -0.023 | vemurafenib -0.036 | [5] 0 | [6] 0 | givinostat -0.002 | barasertib -0.02 | [7] -0.021 | volasertib 0.057 | [8] -0.03 | epoxomicin -0.008 | [9] 0.032 | [10] 0.094 | [11] -0.006 | rosiglitazone -0.004 | [12] 0.005 | [13] -0.116

STARD3NL (UniProt O95772)
Sequence of UniProt O95772 (O95772 whole entry, looked up): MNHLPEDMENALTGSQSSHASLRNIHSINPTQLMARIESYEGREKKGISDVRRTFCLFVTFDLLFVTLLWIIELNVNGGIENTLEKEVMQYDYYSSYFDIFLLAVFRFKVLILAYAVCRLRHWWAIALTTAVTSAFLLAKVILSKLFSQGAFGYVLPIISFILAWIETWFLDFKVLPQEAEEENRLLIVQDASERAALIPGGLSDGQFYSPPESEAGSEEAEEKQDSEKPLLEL
active: [13] -0.371
inactive: [1] 0.01 | [2] -0.002 | [3] 0.056 | [4] 0.076 | Nexturastat A -0.12 | vemurafenib 0.02 | [5] 0.048 | [6] -0.021 | givinostat 0.009 | barasertib -0.027 | [7] 0.037 | volasertib -0.022 | [8] -0.036 | epoxomicin -0.085 | [9] 0.007 | [10] -0.014 | [11] -0.068 | rosiglitazone 0.014 | [12] -0.058

TBC1D24 (UniProt Q9ULP9)
inactive: [1] -0.018 | [2] -0.012 | [3] 0.005 | [4] 0.006 | Nexturastat A -0.024 | vemurafenib 0.019 | [5] 0.046 | [6] -0.033 | givinostat 0.005 | barasertib -0.019 | [7] 0.025 | volasertib -0.028 | [8] 0.05 | epoxomicin -0.011 | [9] -0.006 | [10] -0.175 | [11] 0.018 | rosiglitazone 0.075 | [12] -0.067 | [13] -0.236

SUMO1 (UniProt P63165)
Sequence of UniProt P63165 (P63165 whole entry, looked up): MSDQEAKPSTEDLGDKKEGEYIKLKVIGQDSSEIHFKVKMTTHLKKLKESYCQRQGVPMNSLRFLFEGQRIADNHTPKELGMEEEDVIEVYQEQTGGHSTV
active: [5] 0.657
inactive: [1] -0.064 | [2] -0.045 | [3] 0.4 | [4] 0.024 | Nexturastat A -0.142 | vemurafenib -0.051 | [6] -0.071 | givinostat -0.172 | barasertib -0.055 | [7] 0.034 | volasertib -0.035 | [8] -0.046 | epoxomicin -0.011 | [9] 0.088 | [10] 0.015 | [11] 0.021 | rosiglitazone 0.002 | [12] 0.038 | [13] 0.007

TELO2 (UniProt Q9Y4R8)
Sequence of UniProt Q9Y4R8 (Q9Y4R8 whole entry, looked up): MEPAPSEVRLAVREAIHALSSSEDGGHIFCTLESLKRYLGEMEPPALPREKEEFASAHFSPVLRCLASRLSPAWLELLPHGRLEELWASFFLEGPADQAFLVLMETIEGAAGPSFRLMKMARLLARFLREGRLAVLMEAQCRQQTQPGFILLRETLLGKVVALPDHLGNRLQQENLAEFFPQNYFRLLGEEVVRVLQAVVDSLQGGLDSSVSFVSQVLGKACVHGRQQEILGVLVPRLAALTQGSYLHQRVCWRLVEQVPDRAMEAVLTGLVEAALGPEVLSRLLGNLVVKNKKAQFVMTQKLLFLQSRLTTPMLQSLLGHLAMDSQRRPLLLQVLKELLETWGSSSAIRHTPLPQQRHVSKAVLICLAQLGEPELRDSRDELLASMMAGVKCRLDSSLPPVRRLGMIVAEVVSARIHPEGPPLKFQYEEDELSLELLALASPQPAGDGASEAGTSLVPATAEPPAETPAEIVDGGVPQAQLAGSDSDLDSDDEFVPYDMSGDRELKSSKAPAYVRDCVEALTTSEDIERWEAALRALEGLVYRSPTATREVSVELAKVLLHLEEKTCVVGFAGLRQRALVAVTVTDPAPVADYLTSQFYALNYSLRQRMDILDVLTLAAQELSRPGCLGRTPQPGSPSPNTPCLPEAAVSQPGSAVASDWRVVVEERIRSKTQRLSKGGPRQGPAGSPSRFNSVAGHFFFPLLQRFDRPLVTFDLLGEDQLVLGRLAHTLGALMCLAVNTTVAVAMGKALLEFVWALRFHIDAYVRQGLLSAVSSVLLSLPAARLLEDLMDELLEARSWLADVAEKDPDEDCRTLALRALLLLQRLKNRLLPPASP
inactive: [1] 0.04 | [2] -0.026 | [3] 0.028 | [4] -0.057 | Nexturastat A 0.143 | vemurafenib 0.12 | [5] 0.089 | [6] 0.014 | givinostat 0.084 | barasertib 0.05 | [7] -0.083 | [8] -0.017 | epoxomicin -0.093 | [9] -0.031 | [10] 0.005 | [11] 0.123 | rosiglitazone 0.036 | [12] 0.154 | [13] -0.052
active: volasertib -0.359

TARS2 (UniProt Q9BW92)
Sequence of UniProt Q9BW92 (Q9BW92 whole entry, looked up): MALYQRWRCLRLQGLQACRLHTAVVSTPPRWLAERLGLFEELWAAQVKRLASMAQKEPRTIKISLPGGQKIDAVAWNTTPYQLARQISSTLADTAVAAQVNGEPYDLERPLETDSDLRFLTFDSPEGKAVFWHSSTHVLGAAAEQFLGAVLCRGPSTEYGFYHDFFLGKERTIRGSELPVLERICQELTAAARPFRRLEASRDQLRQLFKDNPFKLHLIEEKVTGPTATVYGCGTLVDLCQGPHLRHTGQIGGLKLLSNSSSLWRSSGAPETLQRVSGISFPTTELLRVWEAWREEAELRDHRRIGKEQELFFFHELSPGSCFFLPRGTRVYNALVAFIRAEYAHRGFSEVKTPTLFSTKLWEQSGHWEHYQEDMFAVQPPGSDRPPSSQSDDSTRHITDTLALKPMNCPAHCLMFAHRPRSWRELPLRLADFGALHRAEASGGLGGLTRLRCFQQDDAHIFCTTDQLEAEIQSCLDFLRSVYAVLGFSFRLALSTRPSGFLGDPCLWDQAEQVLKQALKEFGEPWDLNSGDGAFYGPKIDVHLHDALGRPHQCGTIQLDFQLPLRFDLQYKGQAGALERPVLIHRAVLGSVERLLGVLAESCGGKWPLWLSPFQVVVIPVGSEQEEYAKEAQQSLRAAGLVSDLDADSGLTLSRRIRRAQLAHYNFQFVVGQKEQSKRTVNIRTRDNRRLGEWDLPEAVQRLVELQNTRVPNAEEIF
inactive: [1] -0.027 | [2] 0.022 | [3] 0.021 | [4] 0.078 | Nexturastat A -0.201 | vemurafenib 0.008 | [5] 0.027 | [6] -0.013 | barasertib 0.028 | [7] -0.017 | volasertib -0.128 | [8] 0.012 | epoxomicin 0.02 | [9] 0.009 | [10] -0.002 | [11] -0.019 | rosiglitazone 0.018 | [12] -0.055 | [13] -0.069
active: givinostat -0.245

SNUPN (UniProt O95149)
Sequence of UniProt O95149 (O95149 whole entry, looked up): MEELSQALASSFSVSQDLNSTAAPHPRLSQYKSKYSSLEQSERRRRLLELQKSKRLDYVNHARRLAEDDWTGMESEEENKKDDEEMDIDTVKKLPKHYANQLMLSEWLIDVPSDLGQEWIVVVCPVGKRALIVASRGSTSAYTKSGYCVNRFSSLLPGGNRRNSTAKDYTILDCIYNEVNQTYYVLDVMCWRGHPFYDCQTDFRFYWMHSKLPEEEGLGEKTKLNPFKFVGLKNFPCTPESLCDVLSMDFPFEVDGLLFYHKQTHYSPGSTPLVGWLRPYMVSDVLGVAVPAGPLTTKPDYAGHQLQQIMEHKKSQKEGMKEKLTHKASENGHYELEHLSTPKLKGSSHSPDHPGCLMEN
active: volasertib -0.296
inactive: [1] -0.078 | [2] 0.052 | [3] 0.013 | [4] 0.026 | Nexturastat A -0.037 | vemurafenib -0.024 | [5] -0.065 | [6] 0.013 | givinostat -0.017 | barasertib 0.024 | [7] -0.133 | [8] 0.014 | epoxomicin -0.013 | [9] 0.019 | [10] -0.076 | [11] 0.003 | rosiglitazone -0.001 | [12] -0.01 | [13] -0.004

SPR (UniProt P35270)
Sequence of UniProt P35270 (P35270 whole entry, looked up): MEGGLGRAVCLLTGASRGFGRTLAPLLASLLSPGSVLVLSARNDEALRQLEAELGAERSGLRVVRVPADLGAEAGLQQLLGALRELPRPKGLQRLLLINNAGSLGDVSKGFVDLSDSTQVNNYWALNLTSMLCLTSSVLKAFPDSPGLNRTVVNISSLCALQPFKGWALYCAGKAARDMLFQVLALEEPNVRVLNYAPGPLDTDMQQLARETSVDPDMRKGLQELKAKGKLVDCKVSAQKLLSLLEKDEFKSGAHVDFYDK
inactive: [1] 0.103 | [2] -0.003 | [3] 0.063 | [4] -0.043 | Nexturastat A -0.069 | vemurafenib -0.019 | [5] 0.019 | [6] 0.009 | givinostat -0.004 | barasertib -0.076 | [7] 0.02 | volasertib 0.165 | [8] 0.013 | epoxomicin -0.054 | [10] 0.073 | [11] 0.153 | rosiglitazone 0.008 | [12] -0.184 | [13] 0.012
active: [9] 0.412

SLC25A38 (UniProt Q96DW6)
Sequence of UniProt Q96DW6 (Q96DW6 whole entry, looked up): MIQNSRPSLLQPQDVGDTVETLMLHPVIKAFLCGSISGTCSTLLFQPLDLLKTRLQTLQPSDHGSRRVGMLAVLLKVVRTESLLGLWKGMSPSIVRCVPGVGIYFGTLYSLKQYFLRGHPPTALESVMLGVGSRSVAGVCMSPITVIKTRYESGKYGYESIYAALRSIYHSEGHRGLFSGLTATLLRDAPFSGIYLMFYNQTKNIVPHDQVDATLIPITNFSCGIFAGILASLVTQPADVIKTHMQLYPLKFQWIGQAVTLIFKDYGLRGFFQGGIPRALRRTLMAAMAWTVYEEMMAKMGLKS
inactive: [1] 0.075 | [2] -0.011 | [3] -0.047 | [4] 0.076 | Nexturastat A -0.012 | vemurafenib -0.059 | [5] -0.019 | [6] -0.145 | givinostat -0.004 | barasertib 0.014 | [7] 0.013 | volasertib 0.009 | [8] -0.002 | epoxomicin -0.025 | [9] 0.048 | [10] 0 | [11] -0.02 | rosiglitazone -0.028 | [12] -0.017 | [13] -0.048

SMG1 (UniProt Q96Q15)
inactive: [1] -0.068 | [2] -0.048 | [3] 0.031 | [4] 0.012 | Nexturastat A 0.045 | vemurafenib 0.029 | [5] 0.077 | [6] -0.096 | givinostat 0.05 | barasertib 0.075 | [7] -0.137 | [8] 0.158 | epoxomicin 0.024 | [9] 0.002 | [10] 0.05 | [11] 0.046 | rosiglitazone -0.003 | [12] 0.129 | [13] -0.02
active: volasertib -0.391

SPPL2B (UniProt Q8TCT7)
Sequence of UniProt Q8TCT7 (Q8TCT7 whole entry, looked up): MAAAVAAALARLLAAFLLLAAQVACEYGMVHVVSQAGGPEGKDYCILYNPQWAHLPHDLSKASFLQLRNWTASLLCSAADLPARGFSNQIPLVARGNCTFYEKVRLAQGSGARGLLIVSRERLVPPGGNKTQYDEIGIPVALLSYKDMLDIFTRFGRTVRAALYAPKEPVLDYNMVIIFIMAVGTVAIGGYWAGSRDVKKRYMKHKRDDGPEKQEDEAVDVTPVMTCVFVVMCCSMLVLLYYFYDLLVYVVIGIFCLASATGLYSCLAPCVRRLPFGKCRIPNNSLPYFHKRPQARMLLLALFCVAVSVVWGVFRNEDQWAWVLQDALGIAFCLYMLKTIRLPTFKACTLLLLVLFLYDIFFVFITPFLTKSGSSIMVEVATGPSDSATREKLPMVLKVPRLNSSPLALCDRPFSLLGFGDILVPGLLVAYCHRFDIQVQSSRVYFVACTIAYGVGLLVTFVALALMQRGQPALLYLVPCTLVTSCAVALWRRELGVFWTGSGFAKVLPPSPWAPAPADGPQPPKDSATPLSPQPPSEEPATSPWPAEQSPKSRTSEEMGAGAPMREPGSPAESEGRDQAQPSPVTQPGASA
inactive: [1] -0.097 | [2] 0.004 | [3] 0.089 | [4] 0.041 | Nexturastat A 0.029 | vemurafenib -0.05 | [5] -0.018 | [6] 0.021 | givinostat 0.048 | barasertib 0 | [7] 0.039 | volasertib 0 | [8] -0.003 | epoxomicin -0.076 | [9] -0.004 | [10] 0.028 | [11] 0.035 | rosiglitazone -0.022 | [12] 0.033 | [13] -0.228

SPCS2 (UniProt Q15005)
Sequence of UniProt Q15005 (Q15005 whole entry, looked up): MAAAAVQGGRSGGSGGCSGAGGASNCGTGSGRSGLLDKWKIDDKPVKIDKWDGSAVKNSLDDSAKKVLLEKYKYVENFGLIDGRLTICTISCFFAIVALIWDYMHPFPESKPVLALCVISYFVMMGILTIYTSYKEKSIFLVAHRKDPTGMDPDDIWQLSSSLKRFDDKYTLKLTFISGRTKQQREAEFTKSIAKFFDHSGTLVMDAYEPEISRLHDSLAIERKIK
inactive: [1] 0.011 | [2] 0.004 | [3] 0 | [4] 0.3 | Nexturastat A -0.052 | vemurafenib 0.075 | [5] 0.058 | [6] -0.011 | givinostat -0.009 | barasertib 0.025 | [7] 0.018 | volasertib -0.006 | [8] 0.02 | epoxomicin 0.091 | [9] -0.067 | [10] -0.009 | [11] 0.038 | rosiglitazone 0.029 | [12] -0.078 | [13] 0.005

SRI (UniProt P30626)
Sequence of UniProt P30626 (P30626 whole entry, looked up): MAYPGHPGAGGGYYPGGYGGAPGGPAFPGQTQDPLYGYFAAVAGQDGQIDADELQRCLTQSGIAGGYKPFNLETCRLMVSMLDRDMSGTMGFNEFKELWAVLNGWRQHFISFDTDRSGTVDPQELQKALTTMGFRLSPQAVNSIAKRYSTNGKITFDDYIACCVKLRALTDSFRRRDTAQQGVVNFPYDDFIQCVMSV
inactive: [1] 0.035 | [2] -0.092 | [3] 0.094 | [4] 0.037 | Nexturastat A -0.073 | vemurafenib 0.092 | [5] 0.045 | [6] -0.055 | givinostat -0.03 | barasertib 0.107 | [7] 0.008 | volasertib -0.111 | [8] -0.013 | [9] 0.09 | [10] -0.058 | [11] 0.009 | rosiglitazone 0.003 | [12] -0.071 | [13] 0.126
active: epoxomicin 0.393

SRSF4 (UniProt Q08170)
Sequence of UniProt Q08170 (Q08170 whole entry, looked up): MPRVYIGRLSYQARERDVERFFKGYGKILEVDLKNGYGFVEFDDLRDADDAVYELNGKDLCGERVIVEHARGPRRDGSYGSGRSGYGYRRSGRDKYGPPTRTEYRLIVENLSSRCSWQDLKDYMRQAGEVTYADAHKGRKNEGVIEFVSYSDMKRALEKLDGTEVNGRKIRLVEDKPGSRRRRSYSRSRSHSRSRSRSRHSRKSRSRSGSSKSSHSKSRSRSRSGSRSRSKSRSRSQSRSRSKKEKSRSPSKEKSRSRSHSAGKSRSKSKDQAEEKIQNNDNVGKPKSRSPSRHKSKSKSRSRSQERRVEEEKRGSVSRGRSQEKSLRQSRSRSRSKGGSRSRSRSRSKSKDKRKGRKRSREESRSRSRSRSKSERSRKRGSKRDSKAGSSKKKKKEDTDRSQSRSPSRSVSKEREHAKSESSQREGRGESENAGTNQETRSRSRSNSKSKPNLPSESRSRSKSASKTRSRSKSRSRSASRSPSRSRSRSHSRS
inactive: [1] 0.042 | [2] -0.001 | [3] -0.067 | [4] -0.032 | Nexturastat A 0.074 | vemurafenib -0.027 | [5] 0.017 | [6] 0.224 | givinostat 0.052 | barasertib -0.064 | [7] 0.091 | volasertib -0.001 | [8] 0.011 | epoxomicin -0.175 | [9] -0.068 | [10] 0.115 | [11] -0.09 | rosiglitazone -0.09 | [12] 0.205 | [13] 0.087

— the supplement of paper PMC10849652
